This note sets out measurements from the supplement of paper PMC11732987, “Enantioselective OTUD7B fragment discovery through chemoproteomics screening and high-throughput optimisation” (Communications Chemistry, 2025).

What all share (test): log2 ratio of Biotin-Ahx-Ub-VS probe labelling (fragment/DMSO); higher = less target engagement (more negative = stronger competition), active = hit call of the paper (q ≤ 0.05, log2 ratio ≤ -1)
Holding throughout (details): compound concentration: 200 uM; treatment time: 3 h

One assay concerns the target T1, OTUD6B (UniProt Q8N6M0).
T1 sequence (whole entry): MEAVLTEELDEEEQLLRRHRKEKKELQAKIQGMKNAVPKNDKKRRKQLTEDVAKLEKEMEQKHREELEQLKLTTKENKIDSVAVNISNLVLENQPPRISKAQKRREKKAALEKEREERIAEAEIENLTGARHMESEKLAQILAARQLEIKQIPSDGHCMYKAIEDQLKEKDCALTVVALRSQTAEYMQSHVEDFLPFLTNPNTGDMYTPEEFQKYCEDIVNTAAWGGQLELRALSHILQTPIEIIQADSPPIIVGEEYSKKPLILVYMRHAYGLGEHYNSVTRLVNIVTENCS
The method, boiled down: (§1)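 HEK293T lysate in Tris/CHAPS/IGEPAL buffer with protease inhibitors (495 µg per sample) was given fragment at 200 µM or vehicle for 3 h, in triplicate. It then received Biotin-Ahx-Ub-VS at 0.5 µM final for 1 h. Labelled DUBs were NeutrAvidin-enriched, digested with LysC and trypsin, and run by diaPASEF LC-MS/MS. Values are average log2 fragment/vehicle ratios by unpaired t-test on global-median-normalised Spectronaut quantities of proteins with ≥2 unique peptides.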

For another assay, the target named is T2, OTUD7B (UniProt Q6GQQ9).
T2 sequence (whole entry): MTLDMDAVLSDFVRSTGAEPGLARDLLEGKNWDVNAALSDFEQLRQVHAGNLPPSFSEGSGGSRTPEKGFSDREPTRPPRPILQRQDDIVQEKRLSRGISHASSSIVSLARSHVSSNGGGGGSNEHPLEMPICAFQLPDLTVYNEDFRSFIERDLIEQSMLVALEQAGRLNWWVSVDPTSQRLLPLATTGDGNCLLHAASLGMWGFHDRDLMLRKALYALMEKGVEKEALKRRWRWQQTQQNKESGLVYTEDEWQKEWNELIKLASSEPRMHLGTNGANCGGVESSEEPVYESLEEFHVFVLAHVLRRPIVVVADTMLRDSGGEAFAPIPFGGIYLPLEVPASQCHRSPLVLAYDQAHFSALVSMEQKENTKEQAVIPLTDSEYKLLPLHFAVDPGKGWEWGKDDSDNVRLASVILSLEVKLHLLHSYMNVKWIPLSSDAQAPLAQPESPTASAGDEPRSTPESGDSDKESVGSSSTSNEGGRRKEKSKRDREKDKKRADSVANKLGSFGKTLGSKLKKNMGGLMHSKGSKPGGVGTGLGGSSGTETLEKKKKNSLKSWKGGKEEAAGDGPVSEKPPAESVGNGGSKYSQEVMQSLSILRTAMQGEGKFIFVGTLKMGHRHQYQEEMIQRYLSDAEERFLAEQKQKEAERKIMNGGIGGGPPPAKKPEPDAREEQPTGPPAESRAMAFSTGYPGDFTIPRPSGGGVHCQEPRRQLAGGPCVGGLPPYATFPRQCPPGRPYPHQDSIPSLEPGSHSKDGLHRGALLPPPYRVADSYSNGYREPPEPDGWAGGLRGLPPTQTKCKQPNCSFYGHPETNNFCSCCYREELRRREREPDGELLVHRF
Put shortly:
as §1

The next assay concerns the target PRPF8 (UniProt Q6P2Q9). Put shortly: as §1
A further assay concerns the target T3, PSMD7 (UniProt P51665).
T3 sequence (whole entry): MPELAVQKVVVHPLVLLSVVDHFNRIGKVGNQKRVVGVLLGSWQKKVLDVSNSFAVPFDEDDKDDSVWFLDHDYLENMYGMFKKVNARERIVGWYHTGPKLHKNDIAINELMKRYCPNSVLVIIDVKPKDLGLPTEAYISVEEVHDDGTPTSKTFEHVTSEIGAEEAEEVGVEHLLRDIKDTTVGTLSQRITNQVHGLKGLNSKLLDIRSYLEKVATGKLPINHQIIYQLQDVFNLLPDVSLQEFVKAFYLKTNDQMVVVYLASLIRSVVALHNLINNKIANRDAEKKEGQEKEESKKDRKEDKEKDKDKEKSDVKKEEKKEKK
The method, boiled down: as §1

For a further assay, the target named is UCHL1 (UniProt P09936). The method, boiled down:
as §1

The target in another assay is T4, UCHL3 (UniProt P15374).
T4 sequence (whole entry): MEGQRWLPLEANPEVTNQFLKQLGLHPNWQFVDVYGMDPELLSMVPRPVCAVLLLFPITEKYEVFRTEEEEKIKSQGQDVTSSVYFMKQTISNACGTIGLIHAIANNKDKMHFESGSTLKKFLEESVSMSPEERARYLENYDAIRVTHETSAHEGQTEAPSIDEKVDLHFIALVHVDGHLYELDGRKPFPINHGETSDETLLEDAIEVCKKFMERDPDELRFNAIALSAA
Put shortly: as §1

Another assay has as its target T5, UCHL5 (UniProt Q9Y5K5).
T5 sequence (whole entry): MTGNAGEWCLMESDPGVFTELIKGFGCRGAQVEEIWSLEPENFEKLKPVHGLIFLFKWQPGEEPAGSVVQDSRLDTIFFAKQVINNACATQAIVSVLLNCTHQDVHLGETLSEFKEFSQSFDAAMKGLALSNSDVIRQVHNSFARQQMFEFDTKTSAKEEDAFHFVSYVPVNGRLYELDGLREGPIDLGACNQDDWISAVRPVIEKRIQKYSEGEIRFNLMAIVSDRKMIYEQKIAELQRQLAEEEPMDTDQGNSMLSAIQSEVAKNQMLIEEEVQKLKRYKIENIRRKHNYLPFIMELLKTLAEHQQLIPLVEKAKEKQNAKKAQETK
The method, boiled down: as §1

A further assay concerns the target USP10 (UniProt Q14694). The method, boiled down: as §1
The next assay concerns the target T6, USP15 (UniProt Q9Y4E8).
T6 sequence (whole entry): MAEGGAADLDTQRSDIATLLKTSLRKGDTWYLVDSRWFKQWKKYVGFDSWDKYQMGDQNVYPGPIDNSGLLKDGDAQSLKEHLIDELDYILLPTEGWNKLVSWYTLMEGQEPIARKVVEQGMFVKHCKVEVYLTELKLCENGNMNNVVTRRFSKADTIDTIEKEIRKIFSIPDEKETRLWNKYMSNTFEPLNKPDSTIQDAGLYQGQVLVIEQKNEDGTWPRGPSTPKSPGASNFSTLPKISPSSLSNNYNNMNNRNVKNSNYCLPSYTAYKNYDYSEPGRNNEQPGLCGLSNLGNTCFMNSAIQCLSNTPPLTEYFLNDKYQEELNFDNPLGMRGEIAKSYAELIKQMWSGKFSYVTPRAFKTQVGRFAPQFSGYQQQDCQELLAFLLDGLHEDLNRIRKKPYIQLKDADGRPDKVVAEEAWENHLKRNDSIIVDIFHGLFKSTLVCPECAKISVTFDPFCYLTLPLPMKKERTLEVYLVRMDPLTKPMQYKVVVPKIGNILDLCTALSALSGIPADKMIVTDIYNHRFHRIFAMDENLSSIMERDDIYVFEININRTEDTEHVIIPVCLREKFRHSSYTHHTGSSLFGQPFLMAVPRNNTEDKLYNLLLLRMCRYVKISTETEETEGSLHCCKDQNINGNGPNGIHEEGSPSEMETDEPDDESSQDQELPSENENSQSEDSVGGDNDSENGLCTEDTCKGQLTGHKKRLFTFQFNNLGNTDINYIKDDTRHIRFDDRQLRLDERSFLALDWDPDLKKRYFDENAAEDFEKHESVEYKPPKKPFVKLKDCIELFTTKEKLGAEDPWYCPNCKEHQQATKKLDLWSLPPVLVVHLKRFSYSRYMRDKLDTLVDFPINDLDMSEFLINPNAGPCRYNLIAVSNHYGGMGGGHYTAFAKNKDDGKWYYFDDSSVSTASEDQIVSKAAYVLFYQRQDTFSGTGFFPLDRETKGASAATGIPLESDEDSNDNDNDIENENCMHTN
Put shortly:
as §1

The target in a further assay is USP16 (UniProt Q9Y5T5). The method, boiled down: as §1
Sequence of USP16 (Q9Y5T5 whole entry, looked up): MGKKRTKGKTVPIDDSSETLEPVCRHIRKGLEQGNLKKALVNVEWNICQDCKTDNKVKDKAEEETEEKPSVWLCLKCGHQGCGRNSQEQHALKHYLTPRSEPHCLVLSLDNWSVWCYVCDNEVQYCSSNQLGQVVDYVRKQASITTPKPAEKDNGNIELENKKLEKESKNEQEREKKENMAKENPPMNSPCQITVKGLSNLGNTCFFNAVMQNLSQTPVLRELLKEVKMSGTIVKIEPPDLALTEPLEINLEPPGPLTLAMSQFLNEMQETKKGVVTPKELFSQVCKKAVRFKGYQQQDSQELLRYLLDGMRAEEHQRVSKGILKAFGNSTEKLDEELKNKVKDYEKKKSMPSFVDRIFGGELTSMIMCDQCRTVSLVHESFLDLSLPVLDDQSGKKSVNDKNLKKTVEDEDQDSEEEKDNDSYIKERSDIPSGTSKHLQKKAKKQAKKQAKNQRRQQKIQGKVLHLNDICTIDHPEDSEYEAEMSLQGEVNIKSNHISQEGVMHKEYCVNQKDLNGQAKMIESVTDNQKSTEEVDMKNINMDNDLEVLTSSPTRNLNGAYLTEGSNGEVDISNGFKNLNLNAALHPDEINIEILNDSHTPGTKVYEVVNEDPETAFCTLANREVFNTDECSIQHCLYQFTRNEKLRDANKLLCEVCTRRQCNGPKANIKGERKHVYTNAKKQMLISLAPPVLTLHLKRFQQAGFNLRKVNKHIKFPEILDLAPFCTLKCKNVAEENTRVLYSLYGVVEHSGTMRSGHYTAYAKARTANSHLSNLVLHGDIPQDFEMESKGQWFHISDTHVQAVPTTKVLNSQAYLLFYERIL

Each structure is given as a SMILES string. Values without a mark were called inactive.

Sequence of UCHL1 (P09936 whole entry, looked up): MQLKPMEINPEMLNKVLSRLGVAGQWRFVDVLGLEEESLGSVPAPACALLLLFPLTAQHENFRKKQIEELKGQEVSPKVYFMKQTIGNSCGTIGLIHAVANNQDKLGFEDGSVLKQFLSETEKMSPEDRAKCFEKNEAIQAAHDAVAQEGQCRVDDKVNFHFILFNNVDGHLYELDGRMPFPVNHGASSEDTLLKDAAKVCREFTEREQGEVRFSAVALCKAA
Sequence of USP10 (Q14694 whole entry): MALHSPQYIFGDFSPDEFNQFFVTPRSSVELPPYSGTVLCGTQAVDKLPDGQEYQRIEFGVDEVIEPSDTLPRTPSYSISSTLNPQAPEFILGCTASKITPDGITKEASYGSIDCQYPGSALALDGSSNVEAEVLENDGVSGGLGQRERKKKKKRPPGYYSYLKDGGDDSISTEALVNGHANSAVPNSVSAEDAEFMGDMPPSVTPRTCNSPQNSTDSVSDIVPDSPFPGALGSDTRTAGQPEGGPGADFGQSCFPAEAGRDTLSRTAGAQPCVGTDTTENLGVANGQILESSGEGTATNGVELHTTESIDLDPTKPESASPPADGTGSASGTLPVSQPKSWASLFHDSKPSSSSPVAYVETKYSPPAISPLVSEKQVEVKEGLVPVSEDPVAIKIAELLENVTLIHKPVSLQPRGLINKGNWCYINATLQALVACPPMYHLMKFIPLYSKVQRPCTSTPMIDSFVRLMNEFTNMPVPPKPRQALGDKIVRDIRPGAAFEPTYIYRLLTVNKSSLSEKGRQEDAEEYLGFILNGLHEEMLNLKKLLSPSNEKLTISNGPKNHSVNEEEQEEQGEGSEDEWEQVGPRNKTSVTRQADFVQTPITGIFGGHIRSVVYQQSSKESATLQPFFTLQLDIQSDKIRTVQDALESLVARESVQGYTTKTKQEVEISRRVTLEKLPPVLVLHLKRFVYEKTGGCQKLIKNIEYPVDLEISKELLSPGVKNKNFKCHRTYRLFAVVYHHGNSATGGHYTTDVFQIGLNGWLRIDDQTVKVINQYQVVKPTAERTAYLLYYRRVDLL

Turning to `O=C(CCl)N1CCOCCC1c1ccccc1` (stereo not given), the “log2 ratio of Biotin-Ahx-Ub-VS probe labelling” value with OTUD6B is -0.163; with OTUD7B, -0.354; in the assay with PRPF8, -0.148; with PSMD7, 0.00247; with UCHL1 it was -1.93 (active); in the assay with UCHL3, 0.325. Also, the “log2 ratio of Biotin-Ahx-Ub-VS probe labelling” value in the assay with UCHL5 was -0.0371; in the assay with USP10, -0.182; in the assay with USP15, 0.0371; with USP16, -0.424.
